From PubChem BioAssay (Tox21)
Inconclusive results are not listed. A call without a number means that no potency is given here. Activity calls are given as the source filed them. The call rests on the fitted dose curve; in most records, active means well fitted inhibition curve with a large enough effect in the repeat runs; inconclusive means weak or mixed curves, or effect the other way; inactive means no such curve, though single readings can be large or run the other way.

Each molecule was assayed against Nuclear receptor ROR-gamma (Homo sapiens) (UniProt P51449) (assay: qHTS assay to identify small molecule antagonists of the retinoid-related orphan receptor gamma (ROR-gamma) signaling pathway (AID 1159521; further: nearly all actives have a fitted effect of over 50% in size)). Conditions: Tet-on RORgamma CHO cells, RORE-luciferase, 16 h; series mostly up to 92.4 µM.
Text: U.S. Tox21 Program National Center for Advancing Translational Sciences [NCATS] NIH Chemical Genomics Center [NCGC] U.S. Environmental Protection Agency [EPA] National Institutes of Environmental Health Sciences [NIEHS] National Toxicology Program [NTP] U.S. Food and Drug Administration [FDA] Tox21 Assay Overview: Nuclear steroid hormone receptors are involved in many biological processes including inflammatory responses, cell proliferation, and apoptosis. Environmental factors or compounds disrupting these nuclear receptor pathways and gene expression may promote susceptibility to immunotoxicants and autoimmune diseases. One important group of these expression factors are the retinoid-related orphan receptors. To assess compounds that may interfere with the retinoid-related orphan receptor gamma (ROR-gamma) transcription factor, a cell-based luciferase assay was used. The CHO cell-based assay utilizes a TET-inducible ROR expression factor and ROR response element-LUC reporter gene. Reporter gene activity was induced using Doxycycline Hyclate and measured after 16 hr incubation. Tet-on ROR gamma CHO cells were used to screen against the Tox21 10K compound library for ROR gamma antagonists by quantification of decreased reporter gene activity in terms of decreased luminescence.
Tox21 Assay Protocol Summary: Tet-on ROR gamma CHO cells were dispensed at 1,000 cells in 4 uL of culture medium per well into white wall/solid bottom 1536-well plates using a Multidrop Combi (Thermo Scientific, Waltham, MA) dispenser. Following incubation at 37 C and 5% CO2 for 4 hr, 23 nL of compounds dissolved in DMSO, positive controls or DMSO only were transferred by a Pintool station (Kalypsys, San Diego, CA) and after 2 hr incubation at 37 C, one ul of 1 uM (final concentration) of Doxycycline Hyclate was added to all the wells by using a Flying Reagent Dispenser (FRD) (Aurora Discovery, San Diego, CA). After 16 hr incubation at 37 C and 5% CO2, 5 uL of ONE-Glo reagent (Promega Corporation, Madison, WI) was added to each assay plate using FRD. After 30 min incubation at room temperature, luminescence was quantified on a ViewLux plate reader (Perkin Elmer, Waltham, MA).
Potency means the concentration at half of the fitted maximal effect.

Row | Compound | Potency
1 | CC(=O)OCC(=O)[C@@]1(O)[C@H](C)C[C@H]2[C@@H]3CCC4=CC(=O)C=C[C@]4(C)[C@@]3(F)[C@@H](O)C[C@@]21C | inactive
2 | CC/C=C\CCOC(C)OCC (stereo not given) | inactive
3 | N[C@@H](CCC(=O)O)C(=O)O | inactive
4 | CC(=O)c1ccccc1[N+](=O)[O-] | inactive
5 | Nc1c2c(nc3c1CCC3)CCCC2 | inactive
6 | CCCCCCCCN1CCCC1=O | inactive
7 | NC(=O)Cc1cccc2ccccc12 | inactive
8 | COc1cccc(OC)c1C(=O)N[C@@H]1C(=O)N2[C@@H]1SC(C)(C)[C@@H]2C(=O)O | inactive
9 | C[N+](C)(C)CCCCCCCCCC[N+](C)(C)C | inactive
10 | Cc1coc2ccccc2c1=O | inactive
11 | COc1ccc2cc1Oc1cc3c(cc1OC)CC[N+](C)(C)[C@H]3Cc1ccc(cc1)Oc1c(OC)c(OC)cc3c1[C@@H](C2)[N+](C)(C)CC3 | inactive
12 | CC(CC=O)CC(C)(C)C (stereo not given) | inactive
13 | CN1[C@@H]2CC[C@H]1CC(OC(=O)C(O)c1ccccc1)C2 (stereo not given in full) | inactive
14 | CN(C)C(=O)Oc1ccc[n+](C)c1 | inactive
15 | O=C1c2ccccc2C(=O)c2cc(O)ccc21 | inactive
16 | Cc1onc(-c2c(Cl)cccc2Cl)c1C(=O)Cl | inactive
17 | CC(COc1ccccc1)NN (stereo not given) | inactive
18 | C1CCC2=NCCCN2CC1 | inactive
19 | CCOC(=O)COC(=O)c1ccccc1C(=O)OCC | inactive
20 | CC(C#N)(CCC(=O)O)N=NC(C)(C#N)CCC(=O)O (stereo not given) | inactive

Row | Compound | Potency
21 | CNCC(O)c1ccc(O)c(O)c1 (stereo not given) | inactive
22 | CCCOC(=O)CC | inactive
23 | Nc1ccn([C@@H]2O[C@H](CO)[C@@H](O)C2(F)F)c(=O)n1 | 237 nM (active)
24 | COc1ccnc(CS(=O)c2nc3cc(OC(F)F)ccc3[nH]2)c1OC (stereo not given) | inactive
25 | CCCCCCCCCCCCSC | inactive
26 | CNCCO | inactive
27 | Cc1ncc(COP(=O)(O)O)c(C=O)c1O | inactive
28 | CC1=NS(=O)(=O)c2cc(Cl)ccc2N1 | inactive
29 | C[N+](C)(CCOc1ccccc1)Cc1cccs1 | inactive
30 | CCCCN(CCC(=O)OCC)C(C)=O | inactive
31 | C[C@@H]1C[C@H]2[C@@H]3C[C@H](F)C4=CC(=O)C(Cl)=C[C@]4(C)[C@@]3(F)[C@@H](O)C[C@]2(C)[C@@]1(O)C(=O)CO | inactive
32 | O=CN(CCO)CCO | inactive
33 | O=C1NC(=O)C2CC=CCC12 (stereo not given) | inactive
34 | CCC1C(=O)OCC1Cc1cncn1C (stereo not given) | inactive
35 | c1coc(CNc2ncnc3nc[nH]c23)c1 | inactive
36 | CCCCS(=O)(=O)N[C@@H](Cc1ccc(OCCCCC2CCNCC2)cc1)C(=O)O | inactive
37 | CC1=NN(c2cc(S(=O)(=O)O)ccc2Cl)C(=O)C1N=Nc1ccccc1 (stereo not given) | inactive
38 | CO[C@@]1(NC(=O)CSC[C@@H](N)C(=O)O)C(=O)N2C(C(=O)O)=C(CSc3nnnn3C)CS[C@@H]21 | inactive
39 | O=S(=O)(O)c1cccc(S(=O)(=O)O)c1 | inactive
40 | CCN(Cc1ccccc1)c1ccccc1 | inactive
